In PubChem BioAssay (Tox21):
Results filed as inconclusive are left out. Unmarked numbers belong to inactive results. Active and inactive are the calls of the source. Calls come from the whole dose curve.

What follows are molecules tested against Acetylcholinesterase (Homo sapiens) (UniProt P22303) (assay: Acetylcholinesterase (AChE) small molecule antagonists: colormetric cell-based qHTS assay (AID 1347395; note: nearly all actives have a fitted effect of over 30% in size)). Settings: SH-SY5Y cells AChE activity, colorimetric (Ellman); series mostly up to 115 µM; activity, negative = inhibition: at the top concentration.
Source text: National Center for Advancing Translational Sciences [NCATS]
Division of Preclinical Innovation [DPI]
U.S. Environmental Protection Agency [EPA]
National Institutes of Environmental Health Sciences [NIEHS]
National Toxicology Program [NTP]
U.S. Food and Drug Administration [FDA]
Acetylcholinesterase (AChE) is the primary cholinesterase in the body that hydrolyzes a key neurotransmitter, acetylcholine. Inhibition of AChE activity can lead to neurotoxicity. The known inhibitors include organophosphorous pesticides (OP), chemical warfare agents, drugs, and various phytochemicals.
A homogenous cell-based assay using the Amplite Colormetric acetylcholinesterase assay kit (AAT Bioquest, Sunnyvale, CA) was used to evaluate the chemicals in the Tox21 10K library that inhibit AChE activity. The assay uses 5, 5-dithiobis-(2-nitrobenzoic acid) (DTNB) to quantify the thiocholine produced from the hydrolysis of acetylthiocholine by AChE from the SH-SY5Y cells.
Tox21 Assay Protocol Summary:
For the cell-based AChE assay, 2,000 SH-SY5Y cells in 4 uL/well were dispensed into black, clear-bottom 1536-well plates using a Multidrop Combi dispenser (Thermo Scientific, MA). The assay plates were incubated overnight at 37 C to allow cells to attach to the wells, followed by the transfer of 23 nL of compound or DMSO (vehicle control) by a Pintool Station (Wako Automation, CA). The plates were incubated for 30 min at 37 C and 5% CO2, followed by the addition of 4 uL of detection cocktail solution (DTNB, acetylthiocholine) into each well using a Flying Reagent Dispenser (Beckman Coulter, CA) and then 90 min incubation at 37 C.
% is set by controls: 0 for no effect and ±100 for the full control effect; potency is the fitted concentration of half-maximal effect.

Acetylcholinesterase (Homo sapiens), sequence (P22303 whole entry, looked up): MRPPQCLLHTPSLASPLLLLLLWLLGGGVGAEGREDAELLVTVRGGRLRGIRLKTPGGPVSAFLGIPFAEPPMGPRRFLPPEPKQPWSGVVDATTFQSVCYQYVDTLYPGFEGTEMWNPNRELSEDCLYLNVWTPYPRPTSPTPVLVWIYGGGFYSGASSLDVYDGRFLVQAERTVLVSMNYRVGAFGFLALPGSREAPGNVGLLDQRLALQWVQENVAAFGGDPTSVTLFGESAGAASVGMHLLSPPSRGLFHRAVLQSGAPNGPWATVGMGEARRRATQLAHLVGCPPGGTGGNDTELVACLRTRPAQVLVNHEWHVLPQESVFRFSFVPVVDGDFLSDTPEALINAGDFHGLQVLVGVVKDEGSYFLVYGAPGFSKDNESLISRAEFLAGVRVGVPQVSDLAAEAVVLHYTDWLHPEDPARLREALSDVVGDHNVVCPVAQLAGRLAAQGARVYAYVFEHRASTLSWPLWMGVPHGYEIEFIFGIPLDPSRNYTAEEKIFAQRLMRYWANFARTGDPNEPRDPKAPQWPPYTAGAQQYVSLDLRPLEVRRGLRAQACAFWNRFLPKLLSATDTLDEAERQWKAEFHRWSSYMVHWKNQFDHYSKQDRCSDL

Row | Compound | activity, negative = inhibition | Potency
1 | CC(O)(CS(=O)(=O)c1ccc(F)cc1)C(=O)Nc1ccc(C#N)c(C(F)(F)F)c1 (stereo not given) | -0.939% [at 52.9 µM] | –
2 | COc1ccc(-c2ccccc2)cc1NNC(=O)OC(C)C | 0.426% | –
3 | N#Cc1ccc(Cl)cc1 | -1.98% | –
4 | O=C1C(Cl)C(CCl)CN1c1cccc(C(F)(F)F)c1 (stereo not given) | -1.89% | –
5 | [O-][Cl+]O | 1.75% | –
6 | ClCCCCBr | 5.83% | –
7 | CCCCN=C=O | 1.99% | –
8 | O=C(NCc1cccnc1)Nc1ccc([N+](=O)[O-])cc1 | -0.342% | –
9 | COCC(C)N(C(=O)CCl)c1c(C)csc1C (stereo not given) | -1.02% | –
10 | [CH3][Sn]([CH3])([Cl])[Cl] | – | inactive
11 | O=NN1CCNCC1 | 0.0969% | –
12 | N#CCC#N | -1.49% | –
13 | CCOc1ccc(C(C)(C)COCc2cccc(Oc3ccccc3)c2)cc1 | -0.838% | –
14 | O=Cc1ccc2c(c1)OCO2 | 0.307% | –
15 | CCOC(=O)COc1cc(-c2nn(C)c(OC(F)F)c2Cl)c(F)cc1Cl | 2% | –
16 | C=COC(C)=O | 1.19% | –
17 | O=C(Nc1ccccc1)Nc1ccnc(Cl)c1 | -0.348% | –
18 | CC(=O)C(C)(C)C | -0.145% | –
19 | C=CC(C)=O | 2.7% | –
20 | CCOC(=O)[C@]1(c2ccccc2)Oc2ccccc2[C@@H]1N | – | 79.6 µM (active)

Row | Compound | activity, negative = inhibition | Potency
21 | O=C(CCl)c1ccc(Cl)cc1Cl | – | inactive
22 | Cn1cc[n+](C)c1 (tested in a mixture with another compound) | -8.26% | –
23 | COC(=O)C(Cl)C(=O)OC | 2.86% [at 52.9 µM] | –
24 | C=CC(=O)NCNC(=O)C=C | -0.205% | –
25 | CC1Sc2c(C(=O)O)c(=O)c3cc(F)c(N4CCNCC4)cc3n21 (stereo not given) | -12.3% [at 52.9 µM] | –
26 | c1ccc(CN2CCNCC2)cc1 | 1.51% [at 300 µM] | –
27 | O=S(=O)(Cl)c1ccccc1 | -3.79% | –
28 | Cc1ccccc1CCl | 4.27% | –
29 | ClC=C(Cl)Cl | 1.2% | –
30 | O=C1NCN(c2ccccc2)C12CCN(CCCOc1ccc(F)cc1)CC2 | -2.11% [at 52.9 µM] | –
31 | CCCCCCCCCC(=O)O[C@H]1CC[C@H]2[C@@H]3CCC4=CC(=O)CC[C@@H]4[C@H]3CC[C@]12C | -2.52% [at 52.9 µM] | –
32 | S=C=NCc1ccccc1 | -1.49% | –
33 | ClCc1ccccc1 | 2.22% | –
34 | Clc1ccc(C2(Cn3cncn3)CC(Br)CO2)c(Cl)c1 (stereo not given) | -16.3% | –
35 | CN1C(=O)NC(=O)C(C)(C2=CCCCC2)C1=O (stereo not given) | -3.07% [at 52.9 µM] | –
36 | COCCOCCO | 5.35% | –
37 | C[C@H]1CNCCc2ccc(Cl)cc21 | -0.705% [at 52.9 µM] | –
38 | C/C(=C\c1ccccc1)[N+](=O)[O-] | -0.0736% | –
39 | CC(C)(CCl)C(=O)Cl | 0% | –
40 | CCOC(=O)CBr | 1.34% | –
